Screening data deposited in PubChem by The Scripps Research Institute Molecular Screening Center.
SF1 inhibitor: inhibitors of human SF-1, primary screen, cell-based, CHO-K1, Gal4-SF-1 LBD, luciferase luminescence | 65,000 compounds, 0.55% hits | inhibition, % at 10 µM | CHO-K1 Gal4-SF-1 LBD luciferase reporter | Steroidogenic factor 1 (Homo sapiens), Q13285 | AID 525, 2006;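 active = inhibition above the mean inhibition of all tested compounds plus 3 SD, cut at about 48% in these data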;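 note: 0% = SF-1 transfected cells with DMSO and 100% = mock-transfected cells lacking SF-1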
Target sequence (Q13285 whole entry, looked up, the tested form may be a part): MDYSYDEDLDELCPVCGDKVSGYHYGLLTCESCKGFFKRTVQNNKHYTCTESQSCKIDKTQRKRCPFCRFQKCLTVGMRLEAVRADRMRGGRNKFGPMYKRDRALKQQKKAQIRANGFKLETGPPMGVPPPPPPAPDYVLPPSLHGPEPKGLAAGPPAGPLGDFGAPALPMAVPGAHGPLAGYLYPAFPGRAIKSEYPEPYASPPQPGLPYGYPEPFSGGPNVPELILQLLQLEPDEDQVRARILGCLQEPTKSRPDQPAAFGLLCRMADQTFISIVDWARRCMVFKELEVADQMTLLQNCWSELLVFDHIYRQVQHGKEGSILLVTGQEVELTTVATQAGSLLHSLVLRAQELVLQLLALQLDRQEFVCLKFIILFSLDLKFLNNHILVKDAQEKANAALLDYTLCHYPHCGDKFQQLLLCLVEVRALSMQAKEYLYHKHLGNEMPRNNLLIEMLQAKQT
* = called active by the depositor. The entries come from a sample that favours hits as a whole.

SMILES | SF1 inhibitor
CCc1ccccc1NC(=O)CSc1nc2c(c(-c3ccco3)c1C#N)CCCC2 | -3
COc1cc(C(=O)Nc2c(C)cc(C)cc2C)c(-n2cnnn2)cc1OC | -7
CN1Cc2cc(C(=O)c3cc(Cl)cc(CSc4ncccn4)c3O)cnc2NC1=O | 50*
CCCCOc1ccc(-c2ncc(Cl)cn2)cc1 | -26
COC(=O)CCc1c(C)nn(-c2ccccc2)c1C | -9
CC1CCCCC1NS(=O)(=O)c1ccc(S(=O)(=O)NCc2ccncc2)cc1 (stereo not drawn) | 70*
COCCNc1ncnc2c1cnn2-c1ccc(Cl)cc1 | -68
CC(C)CNS(=O)(=O)c1ccc(CCC(=O)NCC2CCCO2)cc1 (stereo not drawn) | -11
O=C1CC(Nc2ccc(N3CCOCC3)cc2)C(=O)N1C1CCCCC1 (stereo not drawn) | -1
Cn1c(=O)c2c(nc(NCc3ccco3)n2C/C=C/c2ccccc2)n(C)c1=O | 53*
CC(C)Oc1cc(O)c2c(=O)c(-c3ccc(O)cc3)coc2c1 | -58
CCc1ccc(NC(=O)c2cc(C(C)C)on2)cc1 | -11
COc1ccc(NC(=O)N2CCCC(c3nc(-c4ccc(C(C)C)cc4)no3)C2)cc1 (stereo not drawn) | 59*
CCOC(=O)C1CCN(Cc2ccc(O)c3ncccc23)CC1 | 77*
COc1ccccc1NC(=O)N(Cc1cc2cc(OC)c(OC)cc2[nH]c1=O)CC1CCCO1 (stereo not drawn) | 12
COc1ccc(-c2nc(C)c(C(C)=O)n2O)cc1OC | 10
O=C(CSc1ccccc1)NCc1cccnc1 | -3
O=C(O)CC(CP(=O)(c1ccccc1)c1ccccc1)C(=O)O (stereo not drawn) | 10
CCCn1c(=O)c2ccccc2n2c(SCc3nnc(-c4ccccc4Br)o3)nnc12 | -14
CCn1c(SCC(=O)NCCOc2ccccc2)nc2ccccc2c1=O | 7
c1ccc(COc2ccc(OCCn3cncn3)cc2)cc1 | -55
O=C(CSc1ncccn1)NCc1ccccc1Cl | -68
O=S(=O)(NC1CCCC1)c1ccc(S(=O)(=O)N2CCCN(Cc3ccccc3)C2)cc1 | 2
CC(=O)C1(C)OC(N)=C(C#N)C(c2ccccc2)C1(C#N)C#N (stereo not drawn) | 9
COCCn1nnnc1C(c1cccs1)N1CCN(c2nc3ccccc3s2)CC1 (stereo not drawn) | -4
SMILES | SF1 inhibitor
COc1ccc(CNC(=O)NC2CCCCC2)cc1 | -50
Cc1ccc(CNc2ccc(O)cc2)cc1 | -8
Cc1cc(C(=O)Nc2sc3c(c2C#N)CCC(C)C3)no1 (stereo not drawn) | -97
COc1cc(C2C(C#N)=C(N)Oc3cc(C)n(CC4CCCO4)c(=O)c32)cc2c1OCO2 (stereo not drawn) | -5
CCC(=O)Nc1ccc(N2CCN(C(=O)c3ccccc3C)CC2)cc1 | 4
CCN(c1ccccc1)c1ncnc2c1cnn2-c1ccccc1 | -59
COc1ccccc1-c1nnc(Nc2nc3c(OC)cccc3s2)o1 | 67*
Cn1c(=O)c2cn3c(c2n(C)c1=O)C(c1ccccc1)CC(c1ccccc1)=N3 (stereo not drawn) | -8
Cn1c(SC2=CS(=O)(=O)c3ccccc32)nc2ccccc21 | 68*
CCN(CC)CCn1c(NCc2cccc(OC)c2)nc2ccccc21 | 3
COc1ccc(C(=O)Nc2nnc(C(F)(F)F)s2)cc1 | -57
CC(C)CCNC(=O)C1CCN(S(=O)(=O)c2ccc3c(c2)CCC(=O)N3)CC1 | -10
Cc1cccc2cc(C#N)c(NCCNC(=O)NC3CCCCC3)nc12 | 15
COc1cccc(NC(=O)c2nnn(CCc3ccccc3)c2N)c1 | -84
CCCS(=O)(=O)c1nnnn1-c1cccc(OC)c1 | 58*
CCC(=O)Nc1cccc(-c2nc3ccccc3c(=O)o2)c1 | 22
COc1ccc(-c2ccc(CCC(=O)O)n2C(C)C)cc1 | -19
Cc1cc(NC(=O)CCC(=O)N(CC2CCCO2)C(C(=O)NC2CCCC2)c2ccccc2C)no1 (stereo not drawn) | 15
CCCC(c1nnnn1CCOC)N1CCN(c2cccc(OC)c2)CC1 (stereo not drawn) | 0
c1ccc2nc(-c3nc4ccccc4[nH]3)ccc2c1 | 67*
CC(C)(C)c1ccc(-c2cc(N)n[nH]2)cc1 | 48*
Cc1nnc(Sc2nc3c(c(=O)[nH]c(=O)n3C)n2CCCc2ccccc2)s1 | 3
O=C(O)CN=C(NS(=O)(=O)c1ccccc1)c1ccccc1 | 2
CCOc1ccc(OCc2cccc(C(=O)N3CCOCC3)c2)cc1 | 62*
COc1ccc(-c2cc3nc4n(c(=O)c3s2)CCC4)cc1 | 78*
SMILES | SF1 inhibitor
Cc1cc(C)n(-c2cc(-n3nc(C)cc3C)ncn2)n1 | 20
CC(=O)c1c(NCCc2ccccc2)cc(C)oc1=O | 8
O=C1N(CC(=O)N2CCc3ccccc32)CCN1Cc1ccc(Cl)cc1 | 5
COc1ccc2c(c1)sc1nc(-c3ccccc3)cn12 | 89*
CCOc1ccc(S(=O)(=O)Nc2ccccc2C(=O)NCC2CCCO2)cc1 (stereo not drawn) | 10
Cn1nc(C(=O)NCC2CCCO2)c2ccccc2c1=O (stereo not drawn) | 6
CC(C)(C)NC(=O)c1ccc(COc2ccccc2Br)o1 | 10
COc1cccc(-c2csc(NC(=O)C3CC3)n2)c1 | -60
COc1ccc(C2N3CC4(C)CN2CC(C)(C3)C4=O)cc1OC (stereo not drawn) | -2
Cc1cc(/C=N/n2cnnc2)c(C)n1-c1ccc(OCc2ccc(F)cc2)cc1 | 86*
Cc1cccc(NC(=O)c2cc3ccccc3o2)c1 | -90
Clc1ccc(-n2ncc3c(NCc4cccs4)ncnc32)cc1 | -74
Oc1ccc(N2CCN(c3ncnc4sc5c(c34)CCC5)CC2)cc1 | 50*
CCOc1ccccc1OC(=O)c1ccco1 | 0
CCOC(=O)CSc1ccc2nnc(-c3cccnc3)n2n1 | 10
O=C1c2ccccc2C(O)N1Cc1ccc2c(c1)OCO2 (stereo not drawn) | -14
CCCCNC(=O)Nc1ccccc1C(=O)NCc1ccco1 | 16
COc1ccccc1-c1nn2c(-c3ccco3)nnc2s1 | -59
c1ccc(-c2cn3c4c(sc3n2)CCCC4)cc1 | 73*
COc1nc(-c2ccccc2)ccc1-c1noc(-c2ccco2)n1 | -55
CCOC(=O)c1ccc(NC(=O)CC2C(=O)N(c3cccc(OC)c3)C(=O)N2CCOC)cc1 (stereo not drawn) | -5
O=C(CCCCC(=O)N1CCN(c2ccccc2)CC1)N1CCN(c2ccccc2)CC1 | 3
CCOc1ccccc1-n1c(CN2CCN(C(=O)c3ccco3)CC2)nc2ccccc2c1=O | 8
O=C(Nc1ccc(Nc2ccccc2)cc1)c1ccco1 | -87
CN(C(=O)c1coc(=O)c2ccccc12)c1ccc(F)cc1 | -6
O=C(Nc1ccc2c(c1)OCO2)c1c(F)cccc1F | -58
COc1ccc(-c2noc(CCCC(=O)NCCc3ccccc3)n2)cc1OC | 60*
CC(C)(C)c1cc(NC(=O)C2CCCO2)no1 (stereo not drawn) | -70
CCn1c(SCC(=O)N2CCCc3ccccc32)nnc1-c1ccco1 | 2
O=C(COc1ccccc1)Nc1ccc(S(=O)(=O)NCc2ccco2)cc1 | 17
